Laboratory results from PubChem BioAssay (NCATS).
Records with an inconclusive call do not appear. Entries that show only a call come without a potency. The source made the active and inactive calls. Calls come from the whole dose curve.

Assay: Primary qHTS for inhibitors of SARS-S pseudo-typed particle cell entry (AID 1479145); note: nearly all actives have a fitted effect of over 45% in size
Settings: SARS-S pseudotyped particle cell entry, luciferase reporter; series mostly up to 57.1 µM
With CCN(CC)CC(=O)Nc1c(C)cccc1C the Potency was “inactive”. For CCC(C(=O)OCCN1CCOC(c2ccccc2)C1C)c1ccccc1 (stereo unspecified), the Potency was “inactive”. With N[C@H]1CN(c2c(F)cc3c(=O)c(C(=O)O)cn(C4C[C@@H]4F)c3c2Cl)CC12CC2 (stereo partly specified) the Potency was “inactive”. With NC1=NCC2c3ccccc3Cc3ccccc3N12 (stereo unspecified) the Potency was “inactive”. In the case of Nc1ccc(S(=O)(=O)Nc2nccs2)cc1, the Potency is reported as “inactive”. In the case of NCCNC(=O)c1ccc(Cl)cn1, the Potency is reported as “inactive”. With Cc1nc(C2CCCCC2)c(-c2ccc(S(N)(=O)=O)c(F)c2)o1 the Potency was “inactive”. For CN1CCOC(c2ccccc2)c2ccccc2C1 (stereo unspecified), the Potency was “inactive”. With CCOC(=O)[C@H](CCc1ccccc1)N[C@H]1CS[C@H](c2cccs2)CN(CC(=O)O)C1=O the Potency was “inactive”. In the case of CCOC(=O)n1ccn(C)c1=S, the Potency is reported as “inactive”. For Nc1c2c(nc3ccccc13)CCCC2, the Potency was “inactive”. In the case of Nc1ccc(S(=O)(=O)Nc2cnc3ccccc3n2)cc1, the Potency is reported as “inactive”. In the case of CC1(C)[C@@H]2CC[C@@]1(C)C(=O)C2, the Potency is reported as “inactive”. For CN(C)[C@@H]1C(=O)C(C(=O)NCN2CCCC2)=C(O)[C@@]2(O)C(=O)C3=C(O)c4c(O)cccc4[C@@](C)(O)C3C[C@@H]12 (stereo partly specified), the Potency was “inactive”. With CCC(=O)O[C@]1(C(=O)COC)[C@@H](C)C[C@H]2[C@@H]3CCC4=CC(=O)C=C[C@]4(C)C3(F)[C@@H](O)C[C@@]21C (stereo partly specified) the Potency was “inactive”. In the case of O=C(O)COC(=O)Cc1ccccc1Nc1c(Cl)cccc1Cl, the Potency is reported as “inactive”. For N#Cc1cc(NC(=O)C(=O)O)c(Cl)c(NC(=O)C(=O)O)c1, the Potency was “inactive”. With Cc1ccc(O)cc1 the Potency was “inactive”. In the case of Cc1ccc(C(=O)Oc2ccc(C(O)CNC(C)(C)C)cc2OC(=O)c2ccc(C)cc2)cc1 (stereo unspecified), the Potency is reported as “inactive”. For CC1(C)O[C@@H]2C[C@H]3[C@@H]4C[C@H](F)C5=CC(=O)C=C[C@]5(C)[C@H]4[C@@H](O)C[C@]3(C)[C@]2(C(=O)CO)O1, the Potency was “inactive”. For Cc1ccc(/C=N/n2c(-c3ccccc3)csc2=S)cc1, the Potency was “inactive”. For CN(Cc1ccc(C(C)(C)C)cc1)Cc1cccc2ccccc12, the Potency was “inactive”. For O=C(O)c1ccc(OCCCOc2ccc(C(=O)O)cc2)cc1, the Potency was “inactive”. With C[N+](C)(C)CCCCCCCCCC[N+](C)(C)C the Potency was “inactive”. With Cc1cc(=O)oc2cc(O)ccc12 the Potency was “inactive”. For CCCCOc1ccc(OCCCN2CCOCC2)cc1, the Potency was “inactive”. For O=C(Nc1ccc([N+](=O)[O-])cc1)Nc1ccc([N+](=O)[O-])cc1, the Potency was “inactive”. With CCOc1cc(N)c(Cl)cc1C(=O)NCC1CN(Cc2ccc(F)cc2)CCO1 (stereo unspecified) the Potency was “inactive”. With CCN(CC)CC(=O)Nc1c(C)cccc1C(=O)OC the Potency was “inactive”. In the case of Cc1ncc(CSSCc2cnc(C)c(O)c2CO)c(CO)c1O, the Potency is reported as “inactive”. With CCn1cc(C(=O)O)c(=O)c2cc(F)c(N3CCNCC3)nc21 the Potency was “inactive”. For COC(=O)C1=C(C)NC(COC(N)=O)=C(C(=O)OC(C)C)C1c1cccc(Cl)c1Cl (stereo unspecified), the Potency was “inactive”. In the case of CCC(=O)O[C@]1(C(=O)SCF)[C@H](C)C[C@H]2[C@@H]3C[C@H](F)C4=CC(=O)C=C[C@]4(C)[C@@]3(F)[C@@H](O)C[C@@]21C, the Potency is reported as “inactive”. In the case of CCNC(=O)NCCCOc1cccc(CN2CCCCC2)c1, the Potency is reported as “inactive”. With CCCc1nc(C)c2c(=O)[nH]c(-c3cc(S(=O)(=O)N4CCN(CC)CC4)ccc3OCC)nn12 the Potency was “inactive”. For OCC(CO)N[C@H]1C[C@](O)(CO)[C@@H](O)[C@H](O)[C@H]1O, the Potency was “inactive”. With Cc1cccc(CN2CCN(C(c3ccccc3)c3ccc(Cl)cc3)CC2)c1 (stereo unspecified) the Potency was “inactive”. With CCC(=O)O[C@]1(C(=O)CCl)[C@@H](C)C[C@H]2[C@@H]3CCC4=CC(=O)C=C[C@]4(C)[C@@]3(F)[C@@H](O)C[C@@]21C the Potency was “inactive”.

Assay: Primary qHTS for Huh7 cytotoxicity: counterscreen for inhibitors of MERS-S pseudotyped particle cell entry (AID 1479147)
Settings: cell viability read-out; series mostly up to 57.1 µM
With CCN(CC)CC(=O)Nc1c(C)cccc1C the Potency was “inactive”. With CCC(C(=O)OCCN1CCOC(c2ccccc2)C1C)c1ccccc1 (stereo unspecified) the Potency was “inactive”. For N[C@H]1CN(c2c(F)cc3c(=O)c(C(=O)O)cn(C4C[C@@H]4F)c3c2Cl)CC12CC2 (stereo partly specified), the Potency was “inactive”. With NC1=NCC2c3ccccc3Cc3ccccc3N12 (stereo unspecified) the Potency was “inactive”. With Nc1ccc(S(=O)(=O)Nc2nccs2)cc1 the Potency was “inactive”. For NCCNC(=O)c1ccc(Cl)cn1, the Potency was “inactive”. For Cc1nc(C2CCCCC2)c(-c2ccc(S(N)(=O)=O)c(F)c2)o1, the Potency was “inactive”. In the case of CN1CCOC(c2ccccc2)c2ccccc2C1 (stereo unspecified), the Potency is reported as “inactive”. For CCOC(=O)[C@H](CCc1ccccc1)N[C@H]1CS[C@H](c2cccs2)CN(CC(=O)O)C1=O, the Potency was “inactive”. With CCOC(=O)n1ccn(C)c1=S the Potency was “inactive”. In the case of Nc1c2c(nc3ccccc13)CCCC2, the Potency is reported as “inactive”. In the case of Nc1ccc(S(=O)(=O)Nc2cnc3ccccc3n2)cc1, the Potency is reported as “inactive”. With CC1(C)[C@@H]2CC[C@@]1(C)C(=O)C2 the Potency was “inactive”. In the case of CN(C)[C@@H]1C(=O)C(C(=O)NCN2CCCC2)=C(O)[C@@]2(O)C(=O)C3=C(O)c4c(O)cccc4[C@@](C)(O)C3C[C@@H]12 (stereo partly specified), the Potency is reported as “inactive”. For CCC(=O)O[C@]1(C(=O)COC)[C@@H](C)C[C@H]2[C@@H]3CCC4=CC(=O)C=C[C@]4(C)C3(F)[C@@H](O)C[C@@]21C (stereo partly specified), the Potency was “inactive”. In the case of O=C(O)COC(=O)Cc1ccccc1Nc1c(Cl)cccc1Cl, the Potency is reported as “inactive”. With N#Cc1cc(NC(=O)C(=O)O)c(Cl)c(NC(=O)C(=O)O)c1 the Potency was “inactive”. In the case of Cc1ccc(O)cc1, the Potency is reported as “inactive”. For Cc1ccc(C(=O)Oc2ccc(C(O)CNC(C)(C)C)cc2OC(=O)c2ccc(C)cc2)cc1 (stereo unspecified), the Potency was “inactive”. With CC1(C)O[C@@H]2C[C@H]3[C@@H]4C[C@H](F)C5=CC(=O)C=C[C@]5(C)[C@H]4[C@@H](O)C[C@]3(C)[C@]2(C(=O)CO)O1 the Potency was “inactive”. In the case of Cc1ccc(/C=N/n2c(-c3ccccc3)csc2=S)cc1, the Potency is reported as “inactive”. For CN(Cc1ccc(C(C)(C)C)cc1)Cc1cccc2ccccc12, the Potency was “inactive”. In the case of O=C(O)c1ccc(OCCCOc2ccc(C(=O)O)cc2)cc1, the Potency is reported as “inactive”. For C[N+](C)(C)CCCCCCCCCC[N+](C)(C)C, the Potency was “inactive”. With Cc1cc(=O)oc2cc(O)ccc12 the Potency was “inactive”. In the case of CCCCOc1ccc(OCCCN2CCOCC2)cc1, the Potency is reported as “inactive”. In the case of O=C(Nc1ccc([N+](=O)[O-])cc1)Nc1ccc([N+](=O)[O-])cc1, the Potency is reported as “inactive”. For CCOc1cc(N)c(Cl)cc1C(=O)NCC1CN(Cc2ccc(F)cc2)CCO1 (stereo unspecified), the Potency was “inactive”. With CCN(CC)CC(=O)Nc1c(C)cccc1C(=O)OC the Potency was “inactive”. In the case of Cc1ncc(CSSCc2cnc(C)c(O)c2CO)c(CO)c1O, the Potency is reported as “inactive”. For CCn1cc(C(=O)O)c(=O)c2cc(F)c(N3CCNCC3)nc21, the Potency was “inactive”. In the case of COC(=O)C1=C(C)NC(COC(N)=O)=C(C(=O)OC(C)C)C1c1cccc(Cl)c1Cl (stereo unspecified), the Potency is reported as “inactive”. With CCC(=O)O[C@]1(C(=O)SCF)[C@H](C)C[C@H]2[C@@H]3C[C@H](F)C4=CC(=O)C=C[C@]4(C)[C@@]3(F)[C@@H](O)C[C@@]21C the Potency was “inactive”. In the case of CCNC(=O)NCCCOc1cccc(CN2CCCCC2)c1, the Potency is reported as “inactive”. For CCCc1nc(C)c2c(=O)[nH]c(-c3cc(S(=O)(=O)N4CCN(CC)CC4)ccc3OCC)nn12, the Potency was “inactive”. For OCC(CO)N[C@H]1C[C@](O)(CO)[C@@H](O)[C@H](O)[C@H]1O, the Potency was “inactive”. With Cc1cccc(CN2CCN(C(c3ccccc3)c3ccc(Cl)cc3)CC2)c1 (stereo unspecified) the Potency was “inactive”. For CCC(=O)O[C@]1(C(=O)CCl)[C@@H](C)C[C@H]2[C@@H]3CCC4=CC(=O)C=C[C@]4(C)[C@@]3(F)[C@@H](O)C[C@@]21C, the Potency was “inactive”.
